Out of some 310,000 compounds screened, about 14,000 (4.5%) showed an effect of 50% or more. The effect is printed as a negative number. The entries come from a sample that favours strong results as a whole.
target: human ether-à-go-go-related gene (hERG) potassium channel (human, UniProt Q12809); test: primary screen, population patch clamp on CHO cells stably expressing hERG; higher = less effect of the substance
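Further: peak tail current of the secondary pulse compared with the same well before compound.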

Sequence of human ether-à-go-go-related gene (hERG) potassium channel (Q12809 whole entry, looked up): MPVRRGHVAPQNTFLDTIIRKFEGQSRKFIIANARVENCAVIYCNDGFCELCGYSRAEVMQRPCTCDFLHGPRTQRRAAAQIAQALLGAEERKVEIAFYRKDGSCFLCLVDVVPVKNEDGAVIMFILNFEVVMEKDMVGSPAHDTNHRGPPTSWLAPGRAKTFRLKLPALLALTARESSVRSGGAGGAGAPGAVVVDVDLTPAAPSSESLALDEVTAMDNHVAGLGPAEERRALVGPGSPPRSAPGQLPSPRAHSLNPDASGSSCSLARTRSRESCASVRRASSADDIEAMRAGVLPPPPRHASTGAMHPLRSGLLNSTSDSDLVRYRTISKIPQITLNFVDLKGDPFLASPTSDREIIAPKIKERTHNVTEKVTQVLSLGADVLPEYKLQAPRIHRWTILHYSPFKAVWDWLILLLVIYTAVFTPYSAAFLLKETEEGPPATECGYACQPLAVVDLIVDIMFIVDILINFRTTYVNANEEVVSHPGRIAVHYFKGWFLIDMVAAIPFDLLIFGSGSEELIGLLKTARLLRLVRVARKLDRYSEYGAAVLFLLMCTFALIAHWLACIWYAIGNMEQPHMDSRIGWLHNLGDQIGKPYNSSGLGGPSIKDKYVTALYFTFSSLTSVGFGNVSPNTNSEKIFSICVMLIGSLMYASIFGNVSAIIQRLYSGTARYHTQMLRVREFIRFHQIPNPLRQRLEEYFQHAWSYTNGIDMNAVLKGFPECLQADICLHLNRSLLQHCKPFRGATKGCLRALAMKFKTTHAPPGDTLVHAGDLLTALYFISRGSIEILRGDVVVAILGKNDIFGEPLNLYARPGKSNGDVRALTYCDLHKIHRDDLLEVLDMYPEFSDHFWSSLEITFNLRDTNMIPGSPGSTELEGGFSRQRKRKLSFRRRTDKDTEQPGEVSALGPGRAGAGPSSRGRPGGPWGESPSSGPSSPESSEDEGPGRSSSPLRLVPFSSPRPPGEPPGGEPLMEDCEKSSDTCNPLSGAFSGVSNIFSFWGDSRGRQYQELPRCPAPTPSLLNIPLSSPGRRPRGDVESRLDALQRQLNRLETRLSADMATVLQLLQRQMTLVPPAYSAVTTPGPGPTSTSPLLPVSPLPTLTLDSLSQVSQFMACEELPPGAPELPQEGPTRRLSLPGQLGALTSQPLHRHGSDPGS

| SMILES | hERG current change (%, negative = inhibition) at 10uM [%] |
| --- | --- |
| O=c1oc2ccccc2c(N2CCCC2)c1CN1CCCC1 | 13 |
| COc1ccc(CCNC(=O)COC(=O)Cc2ccc(OC)cc2)cc1 | 9.48 |
| CC(C)NC[C@H](O)COc1ccc(CC(N)=O)cc1 | 12.8 |
| CCC(Cc1c(I)cc(I)c(N)c1I)C(=O)O (stereo not drawn) | -0.155 |
| CC/C(=N\NC(=S)Nc1ccc(OC)cc1)c1ccc(OC(F)F)cc1 | -4.32 |
| CCc1ccc(CN(C)C(=O)c2cc(S(=O)(=O)N3CCOCC3)ccc2N2CCCC2)cc1 | -50.1 |
| CN1CCN(C(=O)COc2ccc3ccccc3c2)CC1 | -3.47 |
| CCc1cc2c(=O)c(-c3nc(C)cs3)c(CCCC(=O)O)oc2cc1O | 29.7 |
| Cc1ccc(NC(=O)c2ccco2)c(NC(=O)c2ccccc2C)c1 | 17.9 |
| CC1=C(C(=O)NCCN2CCN(C)CC2)C2(CCC(C)CC2)OC1=O (stereo not drawn) | 6.17 |
| CC(C)CC12CN3CCN(CC(C3)C1O)C2 (stereo not drawn) | -1.15 |
| Cc1ccc([N+](=O)[O-])cc1N=C(c1ccc([N+](=O)[O-])cc1)N1CCOCC1 | -20.8 |
| O=C(Nc1ccc2ccccc2c1)N1CCN(c2ncccc2C(F)(F)F)CC1 | -7.58 |
| CC(NCc1cc(Br)ccc1OCC(N)=O)C12CC3CC(CC(C3)C1)C2.Cl (stereo not drawn) | -55.8 |
| CCCCCc1cc(=O)oc2c(C(CCN3CCCC3)c3ccc(N(C)C)cc3)c(OC)cc(OC)c12 (stereo not drawn) | -57.5 |
| Cc1c(CN2CCC(n3nccc3NC(=O)C3CCOC3)CC2)[nH]c2ccccc12 (stereo not drawn) | -30.6 |
| Cc1ccccc1C(=O)OC1CCN(C)CC1.Cl | 6.06 |
| N#Cc1c(N)nc2c3c(sc(=N)c2c1N)NC(=O)CC3c1c(F)cccc1Cl (stereo not drawn) | -15.7 |
| CCOCCCNC(=S)N1CCCN(c2nc3cc(C)cc(C)c3cc2C#N)CC1 | -55.6 |
| C[N+]1(CC(=O)Nc2ccc(F)cc2)CCN(C(=O)c2ccco2)CC1.[Cl-] | 13.2 |
| CCNc1nc(NCC)n2c(SCc3ccc(F)cc3)nnc2n1 | -20.1 |
| CCN(C(=O)COc1ccccc1)c1nnc(-c2cccnc2)s1 | 8.69 |
| CCOc1ccc(NC(=O)CN2CCN(CC(=O)Nc3ccc4c(c3)OCO4)CC2)cc1 | -76.1 |

| SMILES | hERG current change (%, negative = inhibition) at 10uM [%] |
| --- | --- |
| CCCCN(C)CCN1C(=O)C2C(C(=O)Nc3ccc(OC)cc3)C3C=CC2(O3)C1C(=O)NC1CCCCC1 (stereo not drawn) | -8.93 |
| CCOC(=O)C1(Cc2ccc(Cl)cc2)CCN(C2CCC2)CC1 | -44.9 |
| CC(C)(C)NS(=O)(=O)c1cc2c3c(c1)CCN3C(=O)CC2 | 17.4 |
| Cc1cc(-c2nnc(SCC(=O)Nc3cccc(F)c3)n2N)n[nH]1 | 6.38 |
| CCc1nc(-c2ccccc2)cc(=O)[nH]1 | -6.29 |
| COC(=O)CN(c1ccc(C)cc1)S(=O)(=O)c1ccc(F)cc1 | -19.9 |
| Br.O=C(CN1C2=NCCCN2c2ccccc21)c1ccc(Br)s1 | -67.2 |
| Cn1c(CN2CCOCC2)nnc1SCC(=O)Nc1cccc(C(F)(F)F)c1 | -1.04 |
| Cc1cc(Br)ccc1NC(=O)C(C)c1ccc([N+](=O)[O-])cc1 (stereo not drawn) | -70.7 |
| O=C(c1ccc(Cl)cc1)c1cc([N+](=O)[O-])ccc1N1CCOCC1 | -32.4 |
| CC1(C)OCC(COC(=O)Nc2cccnc2)([N+](=O)[O-])CO1 | 23.8 |
| O=C(COc1ccc(S(=O)(=O)N2CCCCC2)cc1)N1CCOCC1 | 3.54 |
| NC1=NC(=O)/C(=C\c2ccc(-c3ccc(Cl)cc3)o2)S1 | 9.15 |
| Cn1nc(C(=O)N2CCN(S(=O)(=O)/C=C/c3ccccc3)CC2)c2ccccc2c1=O | -65.1 |
| CCCN(C(=O)CCOc1ccc(C(C)(C)C)cc1)c1c(N)n(Cc2ccccc2)c(=O)[nH]c1=O | 29.7 |
| Cn1nccc1C(=O)N1CCC(Cc2ccccc2)CC1 | -9.69 |
| OCCC1CN(C2CCC2)CCN1Cc1ccc(F)c(F)c1 (stereo not drawn) | 5.12 |
| O=C(NCCO)/C(=C/c1ccc2c(c1)OCO2)NC(=O)c1ccc(Br)cc1 | -69.5 |
| CO/N=C/CC(=O)Nc1ccc(F)cc1F | 13.3 |
| C/C(=N\OC(=O)Nc1ccccc1)c1ccc(C)cc1 | -15.9 |
| COC(=O)Cn1cc(C(=O)C2CC2)c2ccccc21 | 2.2 |
| CN(C)/C=C1\N=C(c2ccccc2)OC1=O | 3.09 |
| COc1ccc(Cl)cc1NC(=O)CSc1nnc(COc2ccccc2)n1C | -57.3 |

| SMILES | hERG current change (%, negative = inhibition) at 10uM [%] |
| --- | --- |
| O=C(COc1ccc(/C=N/NC(=O)c2cc3ccccc3o2)cc1Br)Nc1ccccc1 | 19.3 |
| O=C(c1cc2ccccc2o1)N1CCN(c2cccc(C(F)(F)F)c2)CC1 | 3.21 |
| CCOC(=O)N1CCN(C(=O)Nc2ccc(Cl)cc2)CC1 | -11.4 |
| C/C(=N/OCc1ccc(Br)cc1)c1ccccn1 | 6.29 |
| O=C(Nc1ccccc1)NC1CCN(Cc2c(F)cccc2Cl)CC1 | 7.91 |
| CC1=C(C)CC(C(=O)NCCc2ccccc2)C(C(=O)O)C1 (stereo not drawn) | -10.8 |
| CCOC(=O)c1c(N)nn(C(=O)C(C)C)c1-c1ccc(OC)cc1 | 22.1 |
| CCN(CC)CCN1C(=O)c2ccccc2NC1c1ccc(N(C)C)cc1 (stereo not drawn) | -46.6 |
| Fc1ccc2nc(Nc3nc4c(s3)CCCC4)sc2c1 | 3.62 |
| Cc1nn(C)c(C)c1NC(=O)CSc1nnc(C)n1-c1ccccc1 | -0.523 |
| Cc1ccc(OCC(=O)N2CCC(N3CC(C)CC(C)C3)CC2)cc1 (stereo not drawn) | -45.5 |
| Cc1oc(C(C)(C)C)cc1C(N)=O | 12.7 |
| COc1ccc(-n2cc(CNCC3CC(=O)N(C4CC4)C3)c(-c3ccccc3Cl)n2)cc1 (stereo not drawn) | -13.4 |
| CSc1ccccc1NC(=O)Nc1ccc(Cl)cc1 | -1.3 |
| Cc1ccccc1N=C1N=C(N)c2ccccc21 | -2.13 |
| Cc1ccccc1-c1nc(CN2CCC(C(=O)NC3CCN(Cc4ccccc4)CC3)CC2)c(C)o1 | -43 |
| COc1cccc(C(=O)C2CCCN(Cc3cccc4c3OCO4)C2)c1 (stereo not drawn) | -49.4 |
| O=C(N/C(=C/c1ccc2c(c1)OCO2)C(=O)N1CCOCC1)c1cccs1 | 9.12 |
| Cc1ccc(-c2nnc(N3CCN(C(=O)CN4CCOCC4)CC3)c3ccccc23)cc1 | -31.5 |
| COc1ccc(-n2nc(C(=O)N3CCN(Cc4ccc5c(c4)OCO5)CC3)c3ccccc3c2=O)cc1 | -4.87 |
| Cc1ccc(/C=N/NC(=O)c2ccc(Cn3cc([N+](=O)[O-])cn3)o2)cc1 | -65 |
| CN1CCCC(CC2Oc3ccccc3Sc3ccccc32)C1.O=C(O)C(=O)O (stereo not drawn) | -67 |
| O=C(OCC(=O)N1CCN(C(=O)c2ccco2)CC1)c1cc(-c2ccc(Cl)c(Cl)c2Cl)nc2ccccc12 | 2.88 |

| SMILES | hERG current change (%, negative = inhibition) at 10uM [%] |
| --- | --- |
| O=S(=O)(N/N=C\c1cn(-c2ccccc2)nc1-c1ccccc1)c1ccccc1 | 5.42 |
| COc1ccc(NC(=S)N(CCCN2CCOCC2)Cc2ccco2)cc1 | -7.89 |
| CCOC(=O)c1sc2nc(NC(=O)C(C)(C)C)sc2c1C | -11.7 |
| COc1ccccc1NS(=O)(=O)c1cccc(C(=O)NCC2(N(C)C)CCCCC2)c1 | -22.2 |
| Nc1ccc(C(=O)Nc2ccccc2C(=O)O)cc1 | 10.2 |
| Cc1c(CCOC(=O)c2ccccc2)sc[n+]1Cc1ccccc1.[Cl-] | -32.7 |
| CCC(C)[C@H](NC(=O)N1CCCCCC1)C(=O)OC (stereo partly drawn) | 5.25 |
| O=C(C[n+]1cccc(NC(=O)c2ccccc2)c1)c1cccc([N+](=O)[O-])c1.[Br-] | -76.3 |
| CCCCC(O)(CCN1CCOCC1)c1ccc(Cl)cc1.Cl (stereo not drawn) | -66.5 |
| CC(C)=CCN1CCN(Cc2ccc(C#CC(C)(C)O)s2)CC1CCO (stereo not drawn) | -1.88 |
| NC(=O)Nc1ccc(C(=O)OCC(=O)N2CCc3ccccc3C2)cc1 | 5.29 |
| COCC1CCCCN1C(=O)C1CCN(c2nc(-c3ccccc3)nc3c2CCC3)CC1 (stereo not drawn) | -29.2 |
| O=C(NCCC(=O)N1CCCCC1)c1ccccc1Cl | -14.2 |
| Clc1ccc(-c2noc(CN3CCCC3)n2)cc1 | -15.1 |
| Nc1nc(CN2CCN(c3ccccc3F)CC2)nc(N2CCCc3ccccc32)n1 | -11.7 |
| Cc1cccnc1NC(=O)Nc1ccccc1 | 1.64 |
| CCN(CC)S(=O)(=O)c1cccc(C(=O)Nc2ccc(C#N)cc2)c1 | -77.3 |
| CCN(CC)S(=O)(=O)c1cccc(C(=O)Nc2ccccc2)c1 | -28 |
| CCCc1ccc(OCC(O)CN2CCN(C(=O)OCC)CC2)cc1.Cl (stereo not drawn) | -52.2 |
| Cn1cccc1C(=O)NC(=O)COC(=O)c1ccccc1O | -6.93 |
| O=c1cccc(-c2ccccc2)[nH]1 | -2.53 |

Reference: article PMC4336329 (PLoS ONE, 2015)
